Data from the supplement of paper PMC12632987.
The full ranking holds about 2,300 sequences; the median of “median log2 fold change of GCK-ALFA target abundance (FLAG IP / Myc IP barcode read proportion)” is about 0.095, and the lowest 2% start at about -0.47. What follows is part of a selection rich in the lowest values, with near analogues and random picks from the rest.

B1: LC3A_45_1977 (protein)
chain: MAEATLDVLVPRELAEAALEALKRGAERLLEERGPGVEVDLEALEESYRATRDEEEVLLTVRIRAPTRQEALDLADELVEELERELGRPVAAAISVEELP
B2: LC3A_59_2019 (protein)
chain: MEEIEEYREKLREAIDNIDEFVEIVREGLEKFKDDKEKVEALLEEVMEVIVEELGADPEEAEKVLKRMKEIFKTEKDKEKAIELVVDEIRDLLLLTPIEE
B3: LC3A_3_1859 (protein)
chain: MEEIKKEIIELLKSLGRSEEVIEAAERLANLLIERGYKEALETLLEELKKLKDVSDEILLAMFEDLIEALETEDLSEEELIERIEEEARIALNDQEIEEL
B4: LC3A_17_549 (protein)
chain: MEEIKKELEKLLKELEALVKELEKYDPEAAKKLKKKLKEAKKLLEEGKLKEAAETLAEAARELANKLDELEPKHGNEASVLAMEASGLELEAIGLLLKLE
B5: LC3A_3_1857 (protein)
chain: MEEIKKEILELLKKLGRSEETIKAAEELADALIKRGYKKALEKLLEELKKLKNASDELLLDMFKELLAALENEKLNEEELIKKIEEEAKIVKNEQEIIEL
B6: LC3A_147_450 (protein)
chain: VLYEITVDILFKNDPELAEEVEEEIKEIAEKYGGEVEVEREVEQETPTTTLYFVRVTIKFEDEEKALEAEQEISELLDETAKKHPEKFVGAMISIEKIEE
B7: LC3A_28_755 (protein)
chain: ADIEGTIKEAIERAKKAKEEGKEEVIEITVPAGATQADIDKVIEGMEEIAEINKDMKRTTILVNVEAGVAQENLDKLIDAGEEIEEKYPNVTVIFALDEE
B8: LC3A_28_1202 (protein)
chain: SATKAAADAALAEAKALLAAGEEGVVELVVEGKITEEETQYVIDKLEEIAELAAKSGKISIVLDISGEVPEEHQQKLIDKADELEKKYPNVNIIVALEER

Target: MAP1LC3A, Q9H492
Experiment: median log2 fold change of GCK-ALFA target abundance (FLAG IP / Myc IP barcode read proportion) (log2 ratio); each designed protein is fused to an ALFA-tag nanobody in HEK293 cells to bring the named protein to FLAG-tagged glucokinase (GCK); Myc marks an untargeted standard; higher = target protein stabilised (more abundant)
Conditions: target protein: 3xFLAG-MCP-GCK-ALFA reporter; HEK293 landing pad (RPLP)
Procedure: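 LABEL-seq trans screen in HEK293 landing-pad cells. Each de novo designed 100-aa effector handle, binding the indicated effector (E3 ligase, DUB or autophagy protein), is fused to a constant NbALFA target handle and induced with 2 ug/mL doxycycline. A FLAG-MCP-GCK-ALFA target and a Myc-MCP standard reporter were transfected, and after 48 h circRNA barcodes were recovered by anti-FLAG and anti-Myc IP and sequenced. The value is the median across barcodes (at least 3 per design) of log2(FLAG/Myc read-proportion ratio), with the two transfection replicates pooled. Negative values mean degradation and positive values mean stabilisation of the target.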

Binder	median log2 fold change
B1	0.107
B2	-0.514
B3	0.169
B4	0.207
B5	0.117
B6	-0.716
B7	-0.196
B8	-0.206
